# The sample as a whole holds a higher share of the strongest signals than the screen did.
# B1: DrGRIFIN (Danio rerio), Q6DGJ1 (protein)
# chain: MTLRFEASCPDGLCPGWSVILKGETPPEASKFEINFLCDRDDRVAFHFNPRFTESDIICNSYMANRWGQEERCNHFPLGVEEPFQIEIYSDNDHFHVYIDKAKVMQYKHRVEDLKTITKLQVVNDVKISSLEITKKLFY
# Tests used:
# Assay in all cases: glycan array binding signal (z-score within array); higher = stronger binding
# Settings in all cases: glycan notation: IUPAC condensed, linker removed
# [1] = target: Fuc(a1-2)[Gal(a1-3)]Gal(b1-3)GlcNAc
# In short: (§1)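 Negative Z-scores can be read as non-binding. The Z-score is calculated within each array and then averaged across arrays of one protein sequence at different concentrations or buffers and across linkers. Arrays, 3228 in all, were curated from the Consortium for Functional Glycomics database and kept only where the protein sequence was available.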
# [2] = target: Fuc(a1-2)[Gal(a1-3)]Gal(b1-3)GlcNAc(b1-2)Man(a1-3)[Fuc(a1-2)[Gal(a1-3)]Gal(b1-3)GlcNAc(b1-2)Man(a1-6)]Man(b1-4)GlcNAc(b1-4)GlcNAc
# In short: as §1
# [3] = target: Fuc(a1-2)[Gal(a1-3)]Gal(b1-3)GlcNAc(b1-3)GalNAc
# In short: as §1
# [4] = target: Fuc(a1-2)[Gal(a1-3)]Gal(b1-3)GlcNAc(b1-6)GalNAc
# In short: as §1
# [5] = target: Fuc(a1-2)[Gal(a1-3)]Gal(b1-4)Glc
# In short: as §1
# [6] = target: Fuc(a1-2)[Gal(a1-3)]Gal(b1-4)GlcNAc
# In short: as §1
# [7] = target: Fuc(a1-2)[Gal(a1-3)]Gal(b1-4)GlcNAc(b1-2)Man
# In short: as §1
# [8] = target: Fuc(a1-2)[Gal(a1-3)]Gal(b1-4)GlcNAc(b1-2)Man(a1-3)[Fuc(a1-2)[Gal(a1-3)]Gal(b1-4)GlcNAc(b1-2)Man(a1-6)]Man(b1-4)GlcNAc(b1-4)GlcNAc
# In short: as §1
# [9] = target: Fuc(a1-2)[Gal(a1-3)]Gal(b1-4)GlcNAc(b1-2)Man(a1-3)[Fuc(a1-2)[Gal(a1-3)]Gal(b1-4)GlcNAc(b1-2)Man(a1-6)]Man(b1-4)GlcNAc(b1-4)[Fuc(a1-6)]GlcNAc
# In short: as §1
# [10] = target: Fuc(a1-2)[Gal(a1-3)]Gal(b1-4)GlcNAc(b1-3)GalNAc
# In short: as §1
# [11] = target: Fuc(a1-2)[Gal(a1-3)]Gal(b1-4)GlcNAc(b1-3)[Fuc(a1-2)[Gal(a1-3)]Gal(b1-4)GlcNAc(b1-6)]GalNAc
# In short: as §1
# [12] = target: Fuc(a1-2)[Gal(a1-3)]Gal(b1-4)[Fuc(a1-3)]GlcNAc(b1-3)GalNAc
# In short: as §1
# [13] = target: Fuc(a1-2)[GalNAc(a1-3)]Gal(b1-4)GlcNAc(b1-6)GalNAc
# In short: as §1
# [14] = target: Fuc(a1-3)[Gal(b1-4)]GlcNAc(b1-6)[Gal(b1-3)GlcNAc(b1-3)]Gal(b1-4)Glc
# In short: as §1
# [15] = target: Gal(b1-3)GlcNAc(b1-2)Man(a1-3)[Gal(b1-3)GlcNAc(b1-2)Man(a1-6)]Man(b1-4)GlcNAc(b1-4)[Fuc(a1-6)]GlcNAc
# In short: as §1
# [16] = target: Gal(b1-3)GlcNAc(b1-3)Gal(b1-4)GlcNAc(b1-3)Gal(b1-4)GlcNAc(b1-2)[Gal(b1-3)GlcNAc(b1-3)Gal(b1-4)GlcNAc(b1-3)Gal(b1-4)GlcNAc(b1-6)]Man(a1-6)[Gal(b1-3)GlcNAc(b1-3)Gal(b1-4)GlcNAc(b1-3)Gal(b1-4)GlcNAc(b1-2)Man(a1-3)]Man(b1-4)GlcNAc(b1-4)[Fuc(a1-6)]GlcNAc
# In short: as §1
# [17] = target: Gal(b1-3)[Fuc(a1-4)]GlcNAc
# In short: as §1
# Gal(b1-4)Glc = target: Gal(b1-4)Glc
# In short: as §1
# Gal(b1-4)Glc6S = target: Gal(b1-4)Glc6S
# In short: as §1
# [18] = target: Gal(b1-4)GlcNAc(a1-6)Gal(b1-4)GlcNAc
# In short: as §1
# [19] = target: Gal(b1-4)GlcNAc(b1-2)Man(a1-6)[GlcNAc(b1-2)Man(a1-3)]Man(b1-4)GlcNAc(b1-4)GlcNAc
# In short: as §1
# [20] = target: Gal(b1-4)GlcNAc(b1-3)Gal(b1-4)GlcNAc(b1-2)[Gal(b1-4)GlcNAc(b1-3)Gal(b1-4)GlcNAc(b1-6)]Man(a1-6)[Gal(b1-4)GlcNAc(b1-3)Gal(b1-4)GlcNAc(b1-2)Man(a1-3)]Man(b1-4)GlcNAc(b1-4)GlcNAc
# In short: as §1
# Gal3S6S(b1-4)GlcNAc = target: Gal3S6S(b1-4)GlcNAc
# In short: as §1
# Gal3S6S(b1-4)GlcNAc6S = target: Gal3S6S(b1-4)GlcNAc6S
# In short: as §1
# Gal6S(b1-4)GlcNAc = target: Gal6S(b1-4)GlcNAc
# In short: as §1
# [21] = target: GalNAc(b1-3)Gal(a1-4)Gal(b1-4)GlcNAc(b1-3)Gal(b1-4)Glc
# In short: as §1
# GalNAc(b1-3)GlcNAc = target: GalNAc(b1-3)GlcNAc
# In short: as §1
# [22] = target: GalNAc(b1-4)GlcNAc(b1-2)Man
# In short: as §1
# GalNAc3S(b1-4)GlcNAc = target: GalNAc3S(b1-4)GlcNAc
# In short: as §1
# [23] = target: GlcNAc(a1-4)Gal(b1-4)GalNAc
# In short: as §1
# [24] = target: GlcNAc(b1-3)Gal(b1-4)GlcNAc(b1-2)Man(a1-3)[GlcNAc(b1-3)Gal(b1-4)GlcNAc(b1-2)Man(a1-6)]Man(b1-4)GlcNAc(b1-4)GlcNAc
# In short: as §1
# [25] = target: GlcNAc(b1-3)Gal(b1-4)GlcNAc(b1-3)Gal(b1-4)GlcNAc(b1-3)Gal(b1-4)GlcNAc(b1-2)[GlcNAc(b1-3)Gal(b1-4)GlcNAc(b1-3)Gal(b1-4)GlcNAc(b1-3)Gal(b1-4)GlcNAc(b1-6)]Man(a1-6)[GlcNAc(b1-3)Gal(b1-4)GlcNAc(b1-3)Gal(b1-4)GlcNAc(b1-3)Gal(b1-4)GlcNAc(b1-2)Man(a1-3)]Man(b1-4)GlcNAc(b1-4)[Fuc(a1-6)]GlcNAc
# In short: as §1
# [26] = target: GlcNAc(b1-4)Gal(b1-4)GlcNAc
# In short: as §1
# [27] = target: Man(a1-2)Man(a1-6)[Man(a1-3)]Man(a1-6)[Man(a1-2)Man(a1-2)Man(a1-3)]Man
# In short: as §1
# [28] = target: Man(a1-3)[Man(a1-6)]Man(a1-6)[Man(a1-2)Man(a1-3)]Man(b1-4)GlcNAc(b1-4)GlcNAc
# In short: as §1
# [29] = target: Neu5Ac(a2-3)Gal(b1-3)GlcNAc(b1-3)Gal(b1-3)GlcNAc
# In short: as §1
# [30] = target: Neu5Ac(a2-3)Gal(b1-3)GlcNAc(b1-3)GalNAc
# In short: as §1
# [31] = target: Neu5Ac(a2-3)Gal(b1-4)GlcNAc(b1-2)Man(a1-3)[Neu5Ac(a2-3)Gal(b1-4)GlcNAc(b1-2)Man(a1-6)]Man(b1-4)GlcNAc(b1-4)GlcNAc
# In short: as §1
# [32] = target: Neu5Ac(a2-3)Gal6S(b1-4)GlcNAc
# In short: as §1
# [33] = target: Neu5Ac(a2-6)Gal(b1-4)GlcNAc(b1-2)Man(a1-3)[Neu5Ac(a2-6)Gal(b1-4)GlcNAc(b1-2)Man(a1-6)]Man(b1-4)GlcNAc(b1-4)GlcNAc
# In short: as §1
# [34] = target: Neu5Ac(a2-6)Gal(b1-4)GlcNAc(b1-2)Man(a1-6)[Gal(b1-4)GlcNAc(b1-2)Man(a1-3)]Man(b1-4)GlcNAc(b1-4)GlcNAc
# In short: as §1
# [35] = target: Neu5Ac(a2-6)Gal(b1-4)GlcNAc(b1-2)[Neu5Ac(a2-6)Gal(b1-4)GlcNAc(b1-4)]Man(a1-3)[GlcNAc(b1-4)][Neu5Ac(a2-6)Gal(b1-4)GlcNAc(b1-2)[Neu5Ac(a2-6)Gal(b1-4)GlcNAc(b1-6)]Man(a1-6)]Man(b1-4)GlcNAc(b1-4)GlcNAc
# In short: as §1
# [36] = target: Neu5Ac(a2-6)Gal(b1-4)GlcNAc(b1-3)GalNAc
# In short: as §1
# Neu5Ac(a2-8)Neu5Ac = target: Neu5Ac(a2-8)Neu5Ac
# In short: as §1
# [37] = target: Neu5Ac(a2-8)Neu5Ac(a2-3)[GalNAc(b1-4)]Gal(b1-4)Glc
# In short: as §1
# Neu5Gc(a2-6)GalNAc = target: Neu5Gc(a2-6)GalNAc
# In short: as §1
binder,measurement,setting,value
B1,glycan array binding signal (z-score),[1],5.95
same,glycan array binding signal (z-score),[2],10.6
same,glycan array binding signal (z-score),[3],5.36
same,glycan array binding signal (z-score),[4],6.96
same,glycan array binding signal (z-score),[5],6.1
same,glycan array binding signal (z-score),[6],6.44
same,glycan array binding signal (z-score),[7],9.46
same,glycan array binding signal (z-score),[8],4.9
same,glycan array binding signal (z-score),[9],5.59
same,glycan array binding signal (z-score),[10],4.81
same,glycan array binding signal (z-score),[11],6.36
same,glycan array binding signal (z-score),[12],-0.062
same,glycan array binding signal (z-score),[13],-0.23
same,glycan array binding signal (z-score),[14],-0.109
same,glycan array binding signal (z-score),[15],-0.135
same,glycan array binding signal (z-score),[16],-0.107
same,glycan array binding signal (z-score),[17],-0.187
same,glycan array binding signal (z-score),Gal(b1-4)Glc,-0.191
same,glycan array binding signal (z-score),Gal(b1-4)Glc6S,-0.201
same,glycan array binding signal (z-score),[18],-0.172
same,glycan array binding signal (z-score),[19],-0.071
same,glycan array binding signal (z-score),[20],-0.039
same,glycan array binding signal (z-score),Gal3S6S(b1-4)GlcNAc,-0.193
same,glycan array binding signal (z-score),Gal3S6S(b1-4)GlcNAc6S,-0.097
same,glycan array binding signal (z-score),Gal6S(b1-4)GlcNAc,-0.181
same,glycan array binding signal (z-score),[21],-0.12
same,glycan array binding signal (z-score),GalNAc(b1-3)GlcNAc,-0.192
same,glycan array binding signal (z-score),[22],-0.129
same,glycan array binding signal (z-score),GalNAc3S(b1-4)GlcNAc,-0.052
same,glycan array binding signal (z-score),[23],-0.154
same,glycan array binding signal (z-score),[24],-0.132
same,glycan array binding signal (z-score),[25],-0.163
same,glycan array binding signal (z-score),[26],-0.166
same,glycan array binding signal (z-score),[27],-0.123
same,glycan array binding signal (z-score),[28],-0.189
same,glycan array binding signal (z-score),[29],-0.131
same,glycan array binding signal (z-score),[30],-0.117
same,glycan array binding signal (z-score),[31],-0.141
same,glycan array binding signal (z-score),[32],-0.179
same,glycan array binding signal (z-score),[33],-0.171
same,glycan array binding signal (z-score),[34],-0.195
same,glycan array binding signal (z-score),[35],-0.026
same,glycan array binding signal (z-score),[36],-0.217
same,glycan array binding signal (z-score),Neu5Ac(a2-8)Neu5Ac,-0.131
same,glycan array binding signal (z-score),[37],-0.146
same,glycan array binding signal (z-score),Neu5Gc(a2-6)GalNAc,-0.148
